Results taken from the supplement of paper PMC10849652.
Targets with a hit are over-represented here; the source holds about 8,800 in all. About 0.5% of all pairs of compound and target were hits.

Legend:
Test in all cases: log2 fold change, soluble protein after heating vs DMSO (PISA); higher = thermal stabilisation; K562 lysate, 10 uM; active = over 0.2 and 3.5 SD of the protein, either way, in both replicates (recomputed)
[1] = compound: CS(=O)(=O)CCNCc1ccc(-c2ccc3ncnc(Nc4ccc(OCc5cccc(F)c5)c(Cl)c4)c3c2)o1 [lapatinib]
Outline: (§1)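 K562 pellets were dounce-homogenised in PBS pH 7.4 containing 1 mM MgCl2, and the crude extract, at 1 mg/mL protein, was exposed to 10 μM compound for 30 min. Aliquots were heated for 3 min across 48°C-58°C, pooled, brought to 0.5% NP-40 at 4°C and spun at 21,000xg for 90 min, with the supernatant taken as soluble protein. TMTpro 16plex LC-MS/MS with equalised channel sums quantified that protein. Values are log-two fold changes in thermal stability relative to solvent controls, taken from duplicates.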

[2] = compound: CS(=O)(=O)N1CCN(Cc2cc3nc(-c4cccc5[nH]ncc45)nc(N4CCOCC4)c3s2)CC1 [pictilisib]
Outline: as §1

[3] = compound: C[C@@H](Oc1cc(-c2cnn(C3CCNCC3)c2)cnc1N)c1c(Cl)ccc(F)c1Cl [crizotinib]
Outline: as §1

[4] = compound: C[C@H](C1=CC=C(C=C1)C(=O)NC2=C3C=CNC3=NC=C2)N
Outline: as §1

[5] = compound: C[C@H](Nc1ncnc2nc[nH]c12)c1cc2cccc(Cl)c2c(=O)n1-c1ccccc1 [duvelisib]
Outline: as §1

[6] = compound: Cc1cc(Nc2cc(CN3CCOCC3)c3nc(C)c(Cc4ccc(Cl)cc4F)n3n2)n[nH]1 [gandotinib]
Outline: as §1

[7] = compound: Cc1cc(Nc2cc(N3CCN(C)CC3)nc(Sc3ccc(NC(=O)C4CC4)cc3)n2)n[nH]1 [tozasertib]
Outline: as §1

[8] = compound: Cc1ccc(-n2nc(C(C)(C)C)cc2NC(=O)Nc2ccc(OCCN3CCOCC3)c3ccccc23)cc1 [doramapimod]
Outline: as §1

[9] = compound: Cc1ccc(NC(=O)c2ccc(CN3CC[C@H](N(C)C)C3)c(C(F)(F)F)c2)cc1Nc1nccc(-c2cncnc2)n1 [bafetinib]
Outline: as §1

[10] = compound: Cc1cccc(CC(=O)N2CCc3c2ccc(-c2cn(C)c4ncnc(N)c24)c3F)n1
Outline: as §1

[11] = compound: Cc1cn(-c2cc(NC(=O)c3ccc(C)c(Nc4nccc(-c5cccnc5)n4)c3)cc(C(F)(F)F)c2)cn1 [nilotinib]
Outline: as §1

[12] = compound: Cc1nc(Nc2n[nH]c3c2CN(C(=O)N[C@H](CN(C)C)c2ccccc2)C3(C)C)c2sccc2n1
Outline: as §1

[13] = compound: Cc1nc(Nc2ncc(C(=O)Nc3c(C)cccc3Cl)s2)cc(N2CCN(CCO)CC2)n1 [dasatinib]
Outline: as §1

[14] = compound: Cc1ncc(-c2ccnc(Nc3ccc(S(C)(=O)=O)cc3)n2)n1C(C)C
Outline: as §1

[15] = compound: Cn1cc(-c2ccc3c(c2)CCN3C(=O)Cc2cccc(C(F)(F)F)c2)c2c(N)ncnc21
Outline: as §1

[16] = compound: Cn1cc(CNCC2CCN(c3ncc(C(=O)NO)cn3)CC2)c2ccccc21 [quisinostat]
Outline: as §1

[17] = compound: Cn1cncc1[C@@](N)(c1ccc(Cl)cc1)c1ccc2c(c1)c(-c1cccc(Cl)c1)cc(=O)n2C [tipifarnib]
Outline: as §1

[18] = compound: NC(=O)Nc1cc(-c2cccc(F)c2)sc1C(=O)N[C@H]1CCCNC1
Outline: as §1

[19] = compound: NC(=O)c1cnc(N[C@@H]2CCCC[C@@H]2N)nc1Nc1cccc(-n2nccn2)c1
Outline: as §1

[20] = compound: NC1(c2ccc(-c3nc4ccn5c(=O)[nH]nc5c4cc3-c3ccccc3)cc2)CCC1
Outline: as §1

Measured: log2 fold change

RPS26P11 (UniProt Q5JNZ5)
active: [4] -0.484 | [10] 0.24
inactive: [1] 0.024 | [2] -0.008 | [3] -0.085 | [5] 0.076 | [6] 0.147 | [7] -0.055 | [8] 0.021 | [9] -0.072 | [11] 0.026 | [12] 0.027 | [13] -0.017 | [14] 0.044 | [15] 0.02 | [16] -0.151 | [17] 0.004 | [18] -0.036 | [19] 0 | [20] -0.004

SBF1 isoform 4 (UniProt O95248)
Sequence of UniProt O95248 (O95248 whole entry, looked up): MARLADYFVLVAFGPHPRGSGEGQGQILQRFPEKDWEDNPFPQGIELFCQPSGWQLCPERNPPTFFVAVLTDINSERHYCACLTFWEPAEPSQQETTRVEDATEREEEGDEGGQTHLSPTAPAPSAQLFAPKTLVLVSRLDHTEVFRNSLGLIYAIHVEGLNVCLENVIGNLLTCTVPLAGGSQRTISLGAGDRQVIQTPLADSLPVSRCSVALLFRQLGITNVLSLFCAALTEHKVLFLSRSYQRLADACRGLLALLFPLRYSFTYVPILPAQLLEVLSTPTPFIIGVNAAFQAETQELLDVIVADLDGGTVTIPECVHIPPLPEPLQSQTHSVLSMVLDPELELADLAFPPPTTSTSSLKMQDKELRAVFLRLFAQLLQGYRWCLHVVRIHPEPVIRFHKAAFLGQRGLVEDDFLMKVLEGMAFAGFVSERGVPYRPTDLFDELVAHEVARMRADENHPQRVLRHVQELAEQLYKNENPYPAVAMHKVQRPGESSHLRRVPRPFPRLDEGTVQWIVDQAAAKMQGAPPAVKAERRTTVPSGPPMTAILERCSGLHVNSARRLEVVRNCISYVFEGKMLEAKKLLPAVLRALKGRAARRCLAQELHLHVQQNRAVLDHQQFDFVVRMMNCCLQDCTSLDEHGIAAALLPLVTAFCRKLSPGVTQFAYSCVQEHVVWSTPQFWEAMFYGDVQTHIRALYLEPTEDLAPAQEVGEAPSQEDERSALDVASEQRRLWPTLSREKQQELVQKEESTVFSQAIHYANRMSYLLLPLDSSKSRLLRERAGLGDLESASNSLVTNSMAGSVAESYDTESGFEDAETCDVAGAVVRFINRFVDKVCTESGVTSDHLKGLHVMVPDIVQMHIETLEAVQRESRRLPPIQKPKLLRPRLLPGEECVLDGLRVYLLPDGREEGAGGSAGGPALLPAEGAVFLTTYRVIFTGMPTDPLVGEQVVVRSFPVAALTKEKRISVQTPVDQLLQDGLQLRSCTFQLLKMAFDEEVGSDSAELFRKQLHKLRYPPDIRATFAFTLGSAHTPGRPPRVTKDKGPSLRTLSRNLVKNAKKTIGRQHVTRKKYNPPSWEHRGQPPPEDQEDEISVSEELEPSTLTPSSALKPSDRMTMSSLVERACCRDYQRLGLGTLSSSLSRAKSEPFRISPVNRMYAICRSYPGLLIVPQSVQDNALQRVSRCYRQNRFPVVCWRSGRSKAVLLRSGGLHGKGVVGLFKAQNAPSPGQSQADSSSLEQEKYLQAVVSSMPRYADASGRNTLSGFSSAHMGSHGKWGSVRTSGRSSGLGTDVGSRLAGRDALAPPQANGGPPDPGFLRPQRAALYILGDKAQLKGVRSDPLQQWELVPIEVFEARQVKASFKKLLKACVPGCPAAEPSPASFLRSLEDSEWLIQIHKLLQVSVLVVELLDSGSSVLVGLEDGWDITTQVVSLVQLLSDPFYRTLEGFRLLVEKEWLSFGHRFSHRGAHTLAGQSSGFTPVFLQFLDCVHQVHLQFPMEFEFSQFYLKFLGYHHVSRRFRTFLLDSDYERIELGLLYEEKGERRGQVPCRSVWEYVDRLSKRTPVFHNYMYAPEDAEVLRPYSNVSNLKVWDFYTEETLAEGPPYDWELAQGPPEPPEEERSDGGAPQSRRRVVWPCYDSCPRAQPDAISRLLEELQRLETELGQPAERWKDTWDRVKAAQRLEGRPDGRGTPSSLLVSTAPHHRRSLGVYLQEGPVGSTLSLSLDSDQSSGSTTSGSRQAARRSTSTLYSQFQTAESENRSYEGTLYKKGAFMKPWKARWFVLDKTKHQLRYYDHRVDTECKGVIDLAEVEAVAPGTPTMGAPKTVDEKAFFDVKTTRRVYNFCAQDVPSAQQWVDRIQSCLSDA
inactive: [1] -0.029 | [2] -0.075 | [3] 0.088 | [4] 0.07 | [5] -0.039 | [6] -0.066 | [7] 0 | [8] -0.004 | [9] -0.061 | [10] 0.006 | [11] -0.018 | [12] -0.041 | [13] 0.092 | [14] -0.046 | [15] 0.047 | [16] -0.103 | [17] 0.162 | [18] 0.12 | [19] 0.039 | [20] 0.091

RFC3 (UniProt P40938)
Sequence of UniProt P40938 (P40938 whole entry, looked up): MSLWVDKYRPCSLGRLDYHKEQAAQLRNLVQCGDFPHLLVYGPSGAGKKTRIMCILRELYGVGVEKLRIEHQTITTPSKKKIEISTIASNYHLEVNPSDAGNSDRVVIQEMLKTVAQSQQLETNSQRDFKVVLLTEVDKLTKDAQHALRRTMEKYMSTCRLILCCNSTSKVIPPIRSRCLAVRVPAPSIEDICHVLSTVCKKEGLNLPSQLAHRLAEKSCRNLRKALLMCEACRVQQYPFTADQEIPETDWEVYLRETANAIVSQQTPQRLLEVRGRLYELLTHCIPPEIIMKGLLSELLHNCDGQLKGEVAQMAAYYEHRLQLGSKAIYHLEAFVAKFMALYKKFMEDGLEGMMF
inactive: [1] -0.045 | [2] -0.009 | [3] -0.043 | [4] -0.072 | [5] 0.037 | [6] -0.039 | [7] 0.027 | [8] 0.016 | [9] -0.051 | [10] 0.1 | [11] 0 | [12] -0.05 | [13] -0.036 | [14] 0.034 | [15] 0.021 | [16] -0.081 | [17] 0.002 | [18] 0.094 | [19] 0.01 | [20] -0.006

QRSL1 (UniProt Q9H0R6)
inactive: [1] 0.038 | [2] 0.044 | [3] 0.031 | [4] 0.105 | [5] 0.044 | [6] -0.04 | [7] 0.044 | [8] 0.003 | [9] -0.227 | [10] -0.022 | [11] -0.022 | [12] 0.031 | [13] -0.018 | [14] 0.069 | [15] 0.07 | [16] -0.054 | [17] -0.002 | [18] 0.034 | [19] -0.02 | [20] -0.031

RPN2 (UniProt P04844)
inactive: [1] -0.048 | [2] -0.006 | [3] -0.004 | [4] -0.074 | [5] -0.003 | [6] 0.039 | [7] -0.003 | [8] 0 | [9] -0.032 | [10] 0.06 | [11] -0.011 | [12] 0.005 | [13] -0.008 | [14] -0.013 | [15] -0.006 | [16] 0.049 | [17] -0.015 | [18] -0.001 | [19] 0.011 | [20] -0.003

RBM22 (UniProt Q9NW64)
Sequence of UniProt Q9NW64 (Q9NW64 whole entry, looked up): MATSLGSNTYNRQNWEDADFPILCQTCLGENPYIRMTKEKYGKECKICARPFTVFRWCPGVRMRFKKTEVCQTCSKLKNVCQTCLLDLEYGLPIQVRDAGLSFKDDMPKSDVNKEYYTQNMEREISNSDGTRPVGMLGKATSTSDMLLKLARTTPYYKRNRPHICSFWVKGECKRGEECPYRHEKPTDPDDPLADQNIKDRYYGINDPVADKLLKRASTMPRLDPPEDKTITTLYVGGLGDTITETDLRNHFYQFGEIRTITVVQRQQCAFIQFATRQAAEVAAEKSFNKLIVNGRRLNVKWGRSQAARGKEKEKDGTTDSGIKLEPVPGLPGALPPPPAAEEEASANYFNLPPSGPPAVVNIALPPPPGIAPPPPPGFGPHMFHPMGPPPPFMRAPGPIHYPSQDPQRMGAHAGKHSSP
inactive: [1] -0.01 | [2] -0.011 | [3] 0.038 | [4] 0.034 | [5] 0.008 | [6] -0.019 | [7] 0.026 | [8] 0.072 | [9] 0.001 | [10] -0.016 | [11] -0.045 | [12] 0.024 | [13] -0.072 | [14] -0.006 | [15] 0.057 | [16] -0.022 | [17] -0.036 | [18] -0.027 | [19] 0.01 | [20] 0.033

RCOR1 (UniProt Q9UKL0)
inactive: [1] -0.056 | [2] -0.069 | [3] 0.048 | [4] -0.083 | [5] -0.004 | [6] -0.009 | [7] 0.019 | [8] -0.061 | [9] -0.056 | [10] 0.041 | [11] -0.024 | [12] -0.006 | [13] -0.054 | [14] 0.009 | [15] 0.003 | [16] 0.015 | [17] -0.022 | [18] 0.043 | [19] -0.015 | [20] 0.099

RBBP7 isoform 2 (UniProt Q16576)
inactive: [1] 0.002 | [2] 0.027 | [3] 0.008 | [4] -0.213 | [5] 0.025 | [6] 0.019 | [7] 0.017 | [8] 0.035 | [9] 0.018 | [10] -0.011 | [11] 0.013 | [12] -0.019 | [13] -0.005 | [14] -0.035 | [15] 0.016 | [16] -0.051 | [17] 0.047 | [18] 0.01 | [19] -0.025 | [20] 0.035

SEH1L isoform 1 (UniProt Q96EE3)
Sequence of UniProt Q96EE3 (Q96EE3 whole entry, looked up): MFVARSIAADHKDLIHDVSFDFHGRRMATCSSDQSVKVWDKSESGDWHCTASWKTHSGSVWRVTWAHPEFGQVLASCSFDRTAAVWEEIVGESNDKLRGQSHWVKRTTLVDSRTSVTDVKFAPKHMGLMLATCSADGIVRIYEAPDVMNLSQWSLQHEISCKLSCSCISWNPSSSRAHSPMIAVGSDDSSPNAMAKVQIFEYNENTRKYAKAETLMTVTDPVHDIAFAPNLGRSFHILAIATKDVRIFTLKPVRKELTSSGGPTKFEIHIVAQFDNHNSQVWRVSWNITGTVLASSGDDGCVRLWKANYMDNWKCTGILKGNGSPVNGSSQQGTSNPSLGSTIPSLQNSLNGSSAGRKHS
inactive: [1] -0.03 | [2] -0.009 | [3] 0.01 | [4] -0.027 | [5] -0.049 | [6] 0.029 | [7] 0.011 | [8] 0.007 | [9] -0.085 | [10] 0.052 | [11] -0.009 | [12] -0.019 | [13] 0.032 | [14] 0.006 | [15] 0.007 | [16] -0.008 | [17] -0.008 | [18] 0 | [19] 0.003 | [20] -0.028

RPS6KB1 (UniProt P23443)
active: [20] 0.405
inactive: [1] 0.009 | [2] 0.075 | [3] 0.16 | [4] -0.104 | [5] 0.001 | [6] 0.051 | [7] 0.022 | [8] -0.05 | [9] 0.006 | [10] 0.177 | [11] -0.034 | [12] 0.077 | [13] -0.003 | [14] 0.001 | [15] 0.003 | [16] -0.049 | [17] -0.008 | [18] 0.035 | [19] -0.014

RELN (UniProt P78509)
inactive: [1] 0.047 | [2] 0.047 | [3] -0.022 | [4] -0.104 | [5] 0.002 | [6] 0.057 | [7] -0.002 | [8] -0.044 | [9] -0.042 | [10] 0.08 | [11] -0.086 | [12] -0.039 | [13] -0.005 | [14] -0.047 | [15] 0.002 | [16] -0.005 | [17] -0.032 | [18] 0.042 | [19] -0.101 | [20] 0.013

RNASEL (UniProt Q05823)
inactive: [1] -0.034 | [2] -0.076 | [3] -0.04 | [4] -0.011 | [5] 0.007 | [6] -0.068 | [7] -0.014 | [8] -0.007 | [9] -0.018 | [10] -0.013 | [11] -0.034 | [12] 0.035 | [13] -0.014 | [14] -0.013 | [15] 0.02 | [16] -0.06 | [17] -0.016 | [18] 0.042 | [19] 0.026 | [20] -0.064

RAP1B (UniProt F5GZG1)
inactive: [1] 0.003 | [2] 0.02 | [3] -0.022 | [4] -0.313 | [5] 0.016 | [6] 0.127 | [7] 0.103 | [8] -0.115 | [9] -0.098 | [10] 0.201 | [11] 0.012 | [12] -0.066 | [13] 0.05 | [14] -0.253 | [15] 0.047 | [16] -0.011 | [17] -0.058 | [18] 0.087 | [19] -0.019 | [20] -0.029

REEP6 (UniProt Q96HR9)
Sequence of UniProt Q96HR9 (Q96HR9 whole entry, looked up): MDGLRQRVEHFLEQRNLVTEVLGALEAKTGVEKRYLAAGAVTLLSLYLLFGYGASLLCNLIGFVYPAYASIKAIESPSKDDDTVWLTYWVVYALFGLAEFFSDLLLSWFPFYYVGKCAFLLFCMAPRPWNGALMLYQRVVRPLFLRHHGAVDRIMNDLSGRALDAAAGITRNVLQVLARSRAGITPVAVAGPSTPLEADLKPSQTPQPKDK
inactive: [1] 0.066 | [2] 0.047 | [3] -0.04 | [4] -0.269 | [5] -0.006 | [6] 0.056 | [7] 0.097 | [8] 0.052 | [9] -0.031 | [10] 0.078 | [11] 0.058 | [12] 0.1 | [13] 0.204 | [14] 0.041 | [15] 0.009 | [16] -0.072 | [17] 0.001 | [18] -0.03 | [19] 0.155 | [20] -0.023

RABEPK (UniProt Q7Z6M1)
Sequence of UniProt Q7Z6M1 (Q7Z6M1 whole entry, looked up): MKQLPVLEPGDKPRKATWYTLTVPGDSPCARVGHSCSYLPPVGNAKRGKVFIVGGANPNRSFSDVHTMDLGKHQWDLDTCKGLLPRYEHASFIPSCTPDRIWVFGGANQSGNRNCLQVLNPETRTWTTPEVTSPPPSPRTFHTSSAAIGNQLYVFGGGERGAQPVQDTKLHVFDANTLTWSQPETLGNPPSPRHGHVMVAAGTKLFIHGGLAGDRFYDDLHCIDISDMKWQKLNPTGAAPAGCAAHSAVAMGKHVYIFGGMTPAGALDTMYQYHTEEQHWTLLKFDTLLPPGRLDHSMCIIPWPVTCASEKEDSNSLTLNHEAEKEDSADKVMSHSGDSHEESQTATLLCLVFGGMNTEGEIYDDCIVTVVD
inactive: [1] 0.003 | [2] -0.016 | [3] -0.008 | [4] -0.069 | [5] 0.018 | [6] 0.007 | [7] -0.033 | [8] 0.005 | [9] 0.024 | [10] 0.04 | [11] -0.003 | [12] 0.005 | [13] 0.005 | [14] -0.01 | [15] 0.012 | [16] 0.004 | [17] 0.007 | [18] -0.018 | [19] 0.013 | [20] 0.002

RAD54L2 (UniProt Q9Y4B4)
Sequence of UniProt Q9Y4B4 (Q9Y4B4 whole entry, looked up): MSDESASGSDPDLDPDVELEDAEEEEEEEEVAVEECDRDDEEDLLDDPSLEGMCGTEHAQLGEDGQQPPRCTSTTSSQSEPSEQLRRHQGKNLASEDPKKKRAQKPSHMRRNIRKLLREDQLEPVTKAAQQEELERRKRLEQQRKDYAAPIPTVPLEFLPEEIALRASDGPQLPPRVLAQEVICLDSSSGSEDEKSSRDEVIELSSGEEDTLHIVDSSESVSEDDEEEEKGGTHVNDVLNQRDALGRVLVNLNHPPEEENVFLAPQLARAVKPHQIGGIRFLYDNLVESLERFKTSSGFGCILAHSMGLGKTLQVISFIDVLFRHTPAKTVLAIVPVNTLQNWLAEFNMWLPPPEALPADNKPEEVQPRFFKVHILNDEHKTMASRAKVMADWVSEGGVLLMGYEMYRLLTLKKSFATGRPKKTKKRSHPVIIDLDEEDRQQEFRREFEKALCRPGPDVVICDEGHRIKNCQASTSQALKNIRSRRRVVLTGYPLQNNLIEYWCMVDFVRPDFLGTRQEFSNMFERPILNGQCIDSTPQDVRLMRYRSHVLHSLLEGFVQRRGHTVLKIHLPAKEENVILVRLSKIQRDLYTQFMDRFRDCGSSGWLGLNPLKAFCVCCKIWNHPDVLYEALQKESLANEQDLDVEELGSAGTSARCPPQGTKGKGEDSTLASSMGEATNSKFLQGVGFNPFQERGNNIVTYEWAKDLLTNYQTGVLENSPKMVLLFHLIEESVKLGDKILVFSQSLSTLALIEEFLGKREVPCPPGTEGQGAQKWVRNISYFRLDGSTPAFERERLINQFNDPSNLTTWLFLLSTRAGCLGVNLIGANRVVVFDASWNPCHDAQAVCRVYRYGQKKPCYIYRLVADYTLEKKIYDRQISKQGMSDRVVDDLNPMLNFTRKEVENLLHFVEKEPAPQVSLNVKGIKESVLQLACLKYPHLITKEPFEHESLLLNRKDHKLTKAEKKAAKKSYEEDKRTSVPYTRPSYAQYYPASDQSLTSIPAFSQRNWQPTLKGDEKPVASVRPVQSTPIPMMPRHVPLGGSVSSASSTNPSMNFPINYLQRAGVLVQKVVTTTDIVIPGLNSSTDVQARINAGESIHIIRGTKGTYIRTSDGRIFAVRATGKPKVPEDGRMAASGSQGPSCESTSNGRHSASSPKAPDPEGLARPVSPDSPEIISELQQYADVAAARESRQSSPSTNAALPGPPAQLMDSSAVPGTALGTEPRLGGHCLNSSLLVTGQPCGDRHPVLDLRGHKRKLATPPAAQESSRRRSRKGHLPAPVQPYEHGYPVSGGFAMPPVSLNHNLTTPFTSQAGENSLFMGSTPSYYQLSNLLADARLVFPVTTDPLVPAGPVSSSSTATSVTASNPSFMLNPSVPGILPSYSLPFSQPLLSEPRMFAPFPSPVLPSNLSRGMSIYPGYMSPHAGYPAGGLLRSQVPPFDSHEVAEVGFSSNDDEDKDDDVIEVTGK
inactive: [1] -0.209 | [2] -0.018 | [3] -0.037 | [4] -0.174 | [5] 0.026 | [6] -0.163 | [7] -0.166 | [8] -0.02 | [9] -0.095 | [10] 0.067 | [11] -0.037 | [12] -0.03 | [13] -0.053 | [14] -0.047 | [15] -0.15 | [16] -0.009 | [17] -0.105 | [18] -0.013 | [19] 0.035 | [20] -0.091
